Measurements: PubChem BioAssay (NCI)
This is part of a sample that, as a whole, favours compounds with a hit. Of some 79,000 tested, about 15% had one in any assay. Unmarked numbers belong to inactive results. Active and inactive are the calls of the source. Cut-off read from the data, not from the text of the source: active = growth inhibition above about 70%; inactive = the rest.

Assay: NCI Yeast Anticancer Drug Screen. Data for the rad50EPP+ strain (AID 151);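 note: 0% = growth of vehicle-treated control cultures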
Conditions: S. cerevisiae rad50 mutant strain, active compounds read high
Procedure: Growth inhibition of yeast strains with defined genetic alterations is measured as a screen for potential anti-cancer activity. Selected strains with alterations in DNA damage repair or cell cycle control were exposed to compounds and growth inhibition was measured relative to vehicle treated controls. The strain used in this assay is rad50EPP+

Structure (SMILES) | growth inhibition (at 1.2 µM) | growth inhibition (at 3.7 µM) | growth inhibition (at 11.0 µM) | growth inhibition (at 33.0 µM) | growth inhibition (at 100.0 µM)
CNC(=O)OCc1c(COC(=O)NC)c(C)n(-c2ccc(Cl)c(Cl)c2)c1C | -23% | -19% | -25% | -18% | 65%
O=C(c1c(F)c(F)c(F)c(F)c1F)c1c(F)c(F)c(F)c(F)c1F | 30% | 60% | 94% (active) | 96% (active) | 92% (active)
CN(C)N=Nc1ccc(NC=O)cc1 | 11% | 6% | 8% | 86% (active) | 98% (active)
Cc1ccnc(NS(=O)(=O)c2ccc(Nc3c4ccccc4nc4ccccc34)cc2)n1 | 30% | 41% | 64% | 73% (active) | 74% (active)
S=c1[nH]nc(Cc2ccccc2)c(=S)[nH]1 | -22% | -10% | -11% | 16% | 48%
O=C1c2ccccc2-c2ccc(NC(=O)C3CCCCC3C(=O)O)cc21 (stereo not given) | 4% | 15% | 22% | 34% | 55%
CCCCCCCCCC/C=C\CC(=O)O | -4% | 3% | 11% | 22% | 47%
CCSc1c2ccccc2c(-c2nc(F)nc(F)n2)n1CCc1ccccc1 | -22% | -17% | -22% | -15% | 3%
